Reference: PubChem BioAssay AID1159580 (chemical genetic matrix, 2015)
“And” between values parts separate entries of the source, which are not always exact repeats. Identical values can stand only once. Screen size: about 5,500 compounds; about 2,000 (36%) were called active. About 18% were inconclusive and are not listed. Cut-off read from the data, not from the text of the source: active = normalized growth mostly below about 0.91 (no sharp cut-off); inconclusive = no clear call, values can overlap the other calls; inactive = mostly above about 0.92. Some of the results follow.

Assay: chemical genetic growth profiling, strain panel (AID 1159580);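 note: tested at 20 µM; growth read once vehicle control cultures reached saturation at 30 °C; 1 = growth at the plate median or of vehicle wells; lower values mean less growth of the strain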
Details: S. cerevisiae deletion strains, growth OD

Measured: normalized growth

CC[C@@]1(O)C[C@H](O[C@H]2C[C@H](N(C)C)[C@H](O)[C@H](C)O2)c2c(cc3c(c2O)C(=O)c2c(O)cccc2C3=O)[C@H]1C(=O)OC
active: locus YAL021C, strain ccr4, stronger effect = lower value 0.653 | locus YAL026C, strain drs2, stronger effect = lower value 0.883 | locus YAL030W, strain snc1, stronger effect = lower value 0.907 | locus YBL061C, strain skt5, stronger effect = lower value 0.891 | locus YBR009C, strain hhf1, stronger effect = lower value 0.783 | locus YBR023C, strain chs3, stronger effect = lower value 0.899 | locus YBR231C, strain swc5, stronger effect = lower value 0.823 | locus YCL011C, strain gbp2, stronger effect = lower value 0.867 | locus YCL016C, strain dcc1, stronger effect = lower value 0.704 | locus YCL029C, strain bik1, stronger effect = lower value 0.854 | locus YDL035C, strain GPR1, stronger effect = lower value 0.797 | locus YDL074C, strain BRE1, stronger effect = lower value 0.765 | locus YDL101C, strain DUN1, stronger effect = lower value 0.786 | locus YDL185W, strain tfp1, stronger effect = lower value 0.853 | locus YDL192W, strain arf1, stronger effect = lower value 0.666 | locus YDR101C, strain arx1, stronger effect = lower value 0.8 | locus YDR137W, strain rgp1, stronger effect = lower value 0.631 | locus YDR159W, strain sac3, stronger effect = lower value 0.73 | locus YDR162C, strain NBP2, stronger effect = lower value 0.595 | locus YDR195W, strain ref2 1.73 [resistant] | locus YDR318W, strain mcm21, stronger effect = lower value 0.866 | locus YDR335W, strain msn5, stronger effect = lower value 0.908 | locus YDR388W, stronger effect = lower value 0.847 | locus YDR392W, strain spt3, stronger effect = lower value 0.676 | locus YDR502C, strain sam2, stronger effect = lower value 0.812 | locus YEL061C, strain CIN8, stronger effect = lower value 0.879 | locus YER015W, strain faa2, stronger effect = lower value 0.869 | locus YER167W, strain BCK2, stronger effect = lower value 0.884 | locus YFR010W, strain ubp6, stronger effect = lower value 0.887 | locus YGL086W, strain mad1, stronger effect = lower value 0.816 | locus YGL240W, strain doc1, stronger effect = lower value 0.788 | locus YGL248W, strain PDE1, stronger effect = lower value 0.88 | locus YGL253W, strain hxk2, stronger effect = lower value 0.792 | locus YGR135W, strain pre9, stronger effect = lower value 0.875 | locus YHR027C, strain rpn1, stronger effect = lower value 0.785 | locus YHR079C, strain IRE1 (second series), stronger effect = lower value 0.89 | locus YHR094C, strain hxt1, stronger effect = lower value 0.92 | locus YHR129C, strain ARP1, stronger effect = lower value 0.886 | locus YHR200W, strain rpn10, stronger effect = lower value 0.788 | locus YIL066C, strain RNR3, stronger effect = lower value 0.79 | locus YIL073C, strain SPO22, stronger effect = lower value 0.538 | locus YIL125W, strain kgd1, stronger effect = lower value 0.918 | locus YIR030C, strain dcg1, stronger effect = lower value 0.871 | locus YJL092W, strain hpr5, stronger effect = lower value 0.804 | locus YJL095W, strain BCK1 (second series), stronger effect = lower value 0.886 | locus YJL115W, strain asf1, stronger effect = lower value 0.507 | locus YJL134W, strain LCB3, stronger effect = lower value 0.924 | locus YJL164C, strain tpk1, stronger effect = lower value 0.867 | locus YJL166W, strain qcr8, stronger effect = lower value 0.85 | locus YJL168C, strain set2, stronger effect = lower value 0.863 | locus YJR043C, strain POL32, stronger effect = lower value 0.722
0.899 (active) and 0.963 (inactive): locus YHR030C, strain SLT2, stronger effect = lower value
inactive: locus YBR021W, strain FUR4, stronger effect = lower value 1.06 | locus YBR171W, strain sec66, stronger effect = lower value 0.994 | locus YBR229C, strain ROT2, stronger effect = lower value 0.942 | locus YBR279W, strain paf1, stronger effect = lower value 0.94 | locus YCL069W, strain vba3, stronger effect = lower value 0.972 | locus YCR088W, strain abp1, stronger effect = lower value 0.946 | locus YDL005C, strain med2, stronger effect = lower value 0.967 | locus YDL040C, strain nat1, stronger effect = lower value 0.955 | locus YDR001C, strain nth1, stronger effect = lower value 0.944 | locus YDR069C, strain doa4, stronger effect = lower value 0.908 | locus YDR150W, strain NUM1, stronger effect = lower value 0.945 | locus YDR297W, strain sur2, stronger effect = lower value 0.928 | locus YDR334W, strain swr1, stronger effect = lower value 0.959 | locus YEL003W, strain gim4, stronger effect = lower value 0.924 | locus YEL037C, strain rad23, stronger effect = lower value 0.944 | locus YEL061C, strain CIN8 (second series), stronger effect = lower value 0.949 | locus YER016W, strain bim1, stronger effect = lower value 0.925 | locus YER110C, stronger effect = lower value 0.921 | locus YER111C, strain swi4, stronger effect = lower value 0.989 | locus YER155C, strain BEM2 (second series), stronger effect = lower value 0.931 | locus YER155C, strain BEM2, stronger effect = lower value 0.944 | locus YGL078C, strain dbp3, stronger effect = lower value 0.928 | locus YGL167C, strain pmr1, stronger effect = lower value 0.963 | locus YGL173C, strain kem1, stronger effect = lower value 0.913 | locus YGL227W, strain vid30, stronger effect = lower value 0.959 | locus YGR078C, strain PAC10, stronger effect = lower value 0.905 | locus YGR252W, strain gcn5, stronger effect = lower value 1.06 | locus YHR013C, strain ard1, stronger effect = lower value 1.01 | locus YHR079C, strain IRE1, stronger effect = lower value 0.981 | locus YHR142W, strain chs7, stronger effect = lower value 0.882 | locus YJL129C, strain trk1, stronger effect = lower value 1.08 | locus YJL154C, strain vps35, stronger effect = lower value 0.95 | locus YJL187C, strain SWE1 (second series), stronger effect = lower value 0.871 | locus YJR066W, strain TOR1, stronger effect = lower value 0.879 | locus YKL009W, strain mrt4, stronger effect = lower value 0.897
0.776 (active) and 0.954 (inactive): locus YJL095W, strain BCK1, stronger effect = lower value
